# MRP1 act: activates MRP-1; viability increase, % at 10 µM; H69AR cells + doxorubicin, viability rescue, CellTiter-Glo; AID 799; hit rate 0.61% among 140,000;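 active means viability gain under doxorubicin at or above a set limit, the compound median plus 3 SD, cut at about 4.7% in these data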;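 further: MRP-1 overexpressing cells given doxorubicin 25 µM after compound pretreatment; 18-22 h compound pretreatment then 72 h with doxorubicin before readout; 0% = doxorubicin-only wells and 100% = vehicle-treated cells without doxorubicin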
# VCAM1 TNFa inh: reduces TNF alpha induced VCAM1 expression in HUVEC. AID 802. hit rate 0.48% among 95,000. HUVEC TNFa-induced VCAM-1 immunofluorescence, high-content imaging. inhibition, % at 2 µM;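 active means inhibition above the batch mean plus 3 SD, with images confirmed as a hit by eye, cut at about 37% in these data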;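 further: 0% = TNF-stimulated DMSO wells and 100% = unstimulated control wells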
# E-sel TNF inh: blocks E-selectin expression induced by TNF alpha. HUVEC TNFa-induced E-selectin immunofluorescence, high content. hit rate 0.71% among 120,000. inhibition, % at 2 µM;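 active means inhibition above the batch mean plus 3 SD, and confirmed as a hit on visual image review, cut at about 43% in these data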;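 further: 0% = TNF-stimulated DMSO wells and 100% = unstimulated control wells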
# MRP reversal: compounds reversing MRP-mediated drug resistance. H69AR cells + 2 uM doxorubicin, CellTiter-Glo, 72 h. differential viability (reversal), % at 10 µM. hit rate 0.04% among 85,000;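 active means viability drop by adding the cancer drug above about 55%, with treated viability meeting a 40% cutoff, limit read from the data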;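 further: viability without doxorubicin minus viability with 2 µM doxorubicin for each compound; larger differential means the compound sensitizes cells more to doxorubicin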
# cytoskel mod: alters cytoskeleton assembly in HUVEC cells; HUVEC TNFa F-actin phalloidin imaging, high content; inhibition, % at 2 µM; hit rate 0.18% among 91,000; AID 836;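 active means inhibition above the batch mean plus 3 SD and confirmed as a hit by visual image inspection, cut at about 30% in these data, passing the limit was not always enough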
# * marks the source's active call; other numbers are inactive results; / = no result given. In the library only some 1.5% were active in any assay of this set; here they are far more common.
SMILES,MRP1 act,VCAM1 TNFa inh,E-sel TNF inh,MRP reversal,cytoskel mod
CCN=c1scc(C)n1/N=C/c1cc(Br)c(O)c(Br)c1,/,/,-26,/,/
Cn1c(=O)n(Cc2ccccc2F)c2ccccc21,-2,-6,-28,-29,3
Cc1cc(NC(=O)CSc2nc(-c3ccccc3)c(C#N)c(=O)[nH]2)no1,9.1*,-9,3,4,14
CC(C)(C)OC(=O)NCC(=O)N1CCC(C(=O)O)CC1,-1,11,69*,-13,18
CC(C)(C)NS(=O)(=O)c1ccc(Oc2ncc(C(F)(F)F)cc2Cl)cc1,0,-2,23,/,61*
Cc1ccccc1NC(=O)CSC(N)=O,-1,27,/,-22,10
CCCCCOC(=O)Cn1c(SCC(=O)Nc2ccccc2)nc2c1c(=O)[nH]c(=O)n2C,0,-1,74*,-44,-30
C/C(=N\NC(=O)c1cccnc1)c1ccc(OC2OCCOC2Oc2ccc(/C(C)=N/NC(=O)c3cccnc3)cc2)cc1 (stereo not given),/,/,-55,/,/
C=CCN1C(c2ccc(Br)cc2)=CS/C1=C(/C#N)c1nnc(N2CCOCC2)n1-c1ccccc1,-3,/,9,/,/
CCC(C(=O)OC)n1c(-c2ccccc2)nc2ccccc2c1=O (stereo not given),/,/,64*,/,/
CC(/C=C1\SC(=S)N(CCCC(=O)Nc2ccc(C(=O)O)c(O)c2)C1=O)=C\c1ccccc1,4.8*,/,/,/,/
CC(=O)NC(CC(=O)N(C)Cc1cccc(Cl)c1Cl)c1ccccc1 (stereo not given),/,/,11,/,/
O=c1ccc(Oc2nc(N3CCOCC3)nc(N3CCOCC3)n2)n[nH]1,-2,10,-12,-7,-2
Clc1ccc(CSc2nnnn2-c2ccc3c(c2)OCO3)c(Cl)c1,-4,18,-3,-10,17
Cc1ccc(NC(=O)CCCN2C(=O)/C(=C/C=C/c3ccccc3)SC2=S)cc1,-4,/,/,/,/
O=C(NCc1ccco1)c1cnn2c1NC(c1ccccc1)CC2C(F)(F)F (stereo not given),-2,-22,/,8,-18
CCN(CC)C(=O)c1sc(NC(=O)c2ccc(OC)c([N+](=O)[O-])c2)c(C#N)c1C,-2,/,/,/,/
CCOc1ccc(Cn2nnc(C(=O)NCCc3ccc(Cl)cc3)c2N)cc1,5.1*,2,/,2,5
Cc1c(C(=O)NCCCN2CCOCC2)oc2ccc(S(=O)(=O)N3CCOCC3)cc12,/,/,3,/,/
Cc1ccc(CCNC(=O)C2CCCN(S(=O)(=O)c3c(C)noc3/C=C/N(C)C)C2)cc1 (stereo not given),-1,0,55*,-3,4
O=C1N(CC(=O)N2CCc3ccccc32)CCN1Cc1ccccc1Cl,-1,-13,-2,11,-6
O=C(Nc1ccc(Cl)cc1)C1CCCN(S(=O)(=O)c2cnc[nH]2)C1 (stereo not given),4.9*,0,1,11,-13
O=c1ccc2ccc(OCc3nnc(-c4ccccc4Br)o3)cc2o1,0,-8,73*,3,19
CC(C)NC(=O)C(=O)NCCc1ccc(Cl)cc1,4.8*,12,3,19,-5
Cc1noc(C)c1S(=O)(=O)N1CCC(C(=O)N2CCN(Cc3ccc4c(c3)OCO4)CC2)CC1,-2,/,73*,/,/
SMILES,MRP1 act,VCAM1 TNFa inh,E-sel TNF inh,MRP reversal,cytoskel mod
CC(C)Nc1nc(NC(N)=S)nc(NC(C)C)n1,-1,/,/,/,/
COc1ccc(CCNC(=O)COc2ncnc3cc([N+](=O)[O-])ccc23)cc1,-2,/,74*,/,/
Cc1nc2ccc(NC(=S)NC(C)C)cc2nc1C,-2,-5,-30,/,-4
COc1ccc(-c2cc(C(F)(F)F)n3nc(C(=O)Nc4cc(C)on4)cc3n2)cc1OC,-2,95*,8,13,-15
Cc1cc(N2CCOCC2)nc(NCc2ccccc2)n1,-2,9,11,0,6
O=C(NCc1ccccc1)C(c1ccc(O)cc1)N(C(=O)Cn1nnc(-c2cccs2)n1)c1ccc2c(c1)OCCO2 (stereo not given),5.8*,/,-15,-8,/
O=C(O)C1C2C=CC(O2)C1C(=O)Nc1ccc(S(=O)(=O)Nc2ccccc2)cc1 (stereo not given),-1,14,21,-4,38*
Cc1ccc(S(=O)(=O)N[C@@H](Cc2ccccc2)C(=O)CCl)cc1,-1,/,/,/,/
COc1ccc(C(=O)Nc2ccc(Cl)c(S(=O)(=O)Nc3ccccc3OC)c2)cc1,9.2*,/,/,/,/
O=c1c(-c2ccc(Br)cc2)coc2c(CN3CCOCC3)c(O)ccc12,0,62*,-9,7,5
Cc1cc(NC(=O)CCSc2nc(-c3ccco3)cc(C(F)(F)F)n2)no1,-2,-4,9,-2,-11
CN(C)c1cccc(C(=O)Nc2ccc(N3CCOCC3)cc2)c1,0,1,6,/,32*
O=C(Nc1ccc(Br)cc1)c1ccc(N2C(=O)C3CC=C(Cl)CC3C2=O)cc1 (stereo not given),-2,-8,6,0,/
CCOC(=O)Cc1csc(NC(=O)COc2ccc3ccccc3c2)n1,0,13,13,18,-15
CCn1nc2cc(C(=O)NCCc3cccs3)ccc2c1OC,0,3,-33,/,-26
O=[N+]([O-])c1ccc(N/N=C/c2ccccc2)c(F)c1,5.2*,/,-26,/,/
CCCOC(=O)c1ccc(Cl)c(NC(=O)c2ccc(-c3ccccc3)cc2)c1,-4,10,100*,/,-2
CC(/C=N/N1CCN(c2ccccn2)CC1)=C\c1ccccc1,5.0*,/,/,/,/
Cn1c(=O)[nH]c(=O)c2c1nc(N1CCCCC1)n2CCCSc1nnnn1-c1ccccc1,-2,/,89*,/,/
Cc1cc(NCCN2CCCCC2)n2c(nc3ccccc32)c1C#N,-3,19,100*,5,31
CCNC(=O)n1nccc1C(C)Oc1cccc(C(F)(F)F)c1 (stereo not given),-2,10,19,/,13
O=C(COc1ncnc2cc([N+](=O)[O-])ccc12)NCc1ccc2c(c1)OCO2,-2,-17,-21,/,-1
CC(=O)c1cccc(NC(=O)c2cc(-c3ccc(F)cc3)on2)c1,2,71*,/,/,-7
Brc1cnn(-c2nc(N3CCOCC3)nc(N3CCOCC3)n2)c1,/,/,/,5,/
CCN1CCN(Cc2c(C)[nH]c3ccc(C(=O)OC)cc3c2=O)CC1,-2,96*,-15,-20,8
SMILES,MRP1 act,VCAM1 TNFa inh,E-sel TNF inh,MRP reversal,cytoskel mod
N#Cc1c(-c2cccs2)nc(SCC(=O)c2cccs2)[nH]c1=O,5.6*,-4,-8,/,2
COc1ccc(OC)c(C2C3=C(COC3=O)Nc3cc4c(cc32)OCO4)c1 (stereo not given),-3,96*,0,/,16
O=C(CSCc1ccc(F)cc1)Nc1ccccc1,-1,11,-1,/,-15
COc1ccccc1NC(=O)CSC1=NCCN1,50*,/,/,/,/
COc1cccc(OC)c1NC(=O)CN1CCC(NC(=O)c2cccc(F)c2)CC1,-2,100*,23,13,70*
O=C(Nc1ccc(Br)cc1)c1ccco1,2,-3,3,13,0
COc1ccc(OC)c(NC(=O)COC(=O)CN(C)S(=O)(=O)c2ccc(C)cc2)c1,-2,/,/,/,/
Cc1cc(=S)[nH]c2c(C)cccc12,-1,9,11,-4,-16
CC(C)CN(C(=O)COC(=O)Cc1c[nH]c2ccccc12)C1CCS(=O)(=O)C1 (stereo not given),-3,-4,/,5,41

# Assay outcomes deposited in PubChem by several laboratories.
